We go through 28 compounds from PubChem BioAssay AID1259416 (Broad Institute, 2018).

The structures appear in SMILES notation. “And” between values parts separate entries of the source, which are not always exact repeats. Identical values can stand only once. In all, about 69,000 compounds went through this assay and about 2,600 (3.8%) were called active. Cut-off read from the data, not from the text of the source: active = activity change below about -70% (passing the limit was not always enough); inconclusive = no clear call, values can overlap the other calls. Only a selection was taken, and actives are over-represented in it overall. Where a structure was tested more than once in an assay, its records may differ in their call.

The assay in a line: T. gondii growth inhibition with IFN-gamma, primary screen, cell-based (AID 1259416).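 Note: host cells are HeLa cells infected with Toxoplasma gondii.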 The conditions noted are these: Toxoplasma gondii growth in IFN-gamma-treated host cells; stronger effect = lower value; concentration not given here.
Regarding `CC[N+]1(C)CCCC(OC(=O)C(O)(c2ccccc2)c2ccccc2)C1` (stereo not drawn), the activity change, negative = inhibition was -81.7% (active) and 11.1% (inactive) and 46.8% (inactive).
The same measure for `CO[C@@H]1CCN(C(=O)c2ccc(C)cn2)[C@H]2CN(CC3CC3)C[C@@H]12`: 294% (inactive); for `C/C=C/c1ccc(C2[C@@H]3CN(S(C)(=O)=O)C[C@H]2N3)cc1` (stereo partly drawn): 4.19% (inactive); for `CCN1CCO[C@@H]2CN(Cc3ccc4ccccc4n3)C[C@H]2C1`: -44.8% (inactive).
`COc1ccc(OC)c(NC(=O)c2cc3cccnc3n(Cc3ccccc3F)c2=O)c1`: the activity change, negative = inhibition is 10.9% (inactive).
The value for `CC(NC(=O)c1c(O)c2cccnc2n(Cc2ccccc2)c1=O)c1ccccc1` (stereo not drawn) was -120% (active); that for `COc1ccc(NC(=O)c2cc3cccnc3n(Cc3ccc(Cl)cc3)c2=O)c(OC)c1` was 113% (inactive).
The value for `CCc1ccc(NC(=O)c2cc3cccnc3n(Cc3ccccc3F)c2=O)cc1` was 49.4% (inactive).
Regarding `CN(Cc1ncc[nH]1)C1CCC2(CCNCC2)CC1`, the activity change, negative = inhibition was -23.6% (inactive).
The value for `CNC(=O)[C@H]1CC2CN(C(=O)Cc3cccs3)CC2N1C` (stereo partly drawn) was -9.27% (inactive).
Regarding `c1cc(-c2cccc3c2CCNC3)cc(-n2cnnc2)c1`, the activity change, negative = inhibition was -1.55% (inactive).
Consider `C=CCNC(=O)c1cn(Cc2ccc(C)o2)cc(C(=O)N2CCCCCCC2)c1=O`, for which the activity change, negative = inhibition is -1.9% (inactive).
The value for `COc1cc([C@@H]2c3cc4c(cc3[C@H](OC(C)=O)[C@H]3COC(=O)[C@H]23)OCO4)cc(OC)c1OC` was -81.8% (active); that for `CC(C)N1C[C@H]2CN(C(=O)c3cccs3)C[C@@H]2C1` was 13.5% (inactive).
Take `CC(C)(Cc1c[nH]c2ccc(Cl)cc12)NCCOc1ccccc1OCC1CC1`: the activity change, negative = inhibition was -75.1% (active) and -81.3% (active).
The same measure for `Cc1nc(N2CCCN3CCC[C@H]3C2)c2cnn(C)c2n1`: 2.34% (inactive); for `COc1ccc2c(c1)C1(CCN(C(=O)C(C)(C)NC(=O)OCc3ccccc3)CC1)CC2CC(=O)O` (stereo not drawn): 0.749% (inactive); for `CCc1cnc(C)nc1N1CCC2(CC1)CN(C)CCN2C`: -5.22% (inactive).
The value for `O=C(Nc1ccccc1)c1c(O)c2cccnc2n(Cc2ccccc2)c1=O` was -29% (inactive); that for `O=C(Nc1cccc(F)c1)N1CC2CNC(C2)C1` (stereo not drawn) was -49% (inactive).
The same measure for `c1ccc2c(c1)[I+]c1ccccc1-2`: -75.9% (active) and -69.4% (inactive); for `CC(Cc1ccccn1)N(C)Cc1ncc[nH]1` (stereo not drawn): 15.6% (inactive); for `Cc1cc(C)cc(NC(=O)c2c(O)c3cccnc3n(Cc3ccccc3)c2=O)c1`: 135% (inactive).
Consider `CCCCCCCCCCCCCC(=O)O[C@@H]1[C@@H](C)[C@@]2(O)[C@@H](C=C(CO)C[C@]3(O)C(=O)C(C)=C[C@@H]23)[C@@H]2C(C)(C)[C@]12OC(C)=O`, for which the activity change, negative = inhibition is -78.2% (active) and -67.3% (inactive).
Take `CN1CCC2(COCc3cnc(NCc4ccco4)nc32)C1` (stereo not drawn): the activity change, negative = inhibition is -59.4% (inactive).
In the case of `CC(C)c1ccc(NC(=O)c2cc3cccnc3n(Cc3ccc(Cl)cc3)c2=O)cc1`, the activity change, negative = inhibition is 70.6% (inactive).
Regarding `CC(=O)O[C@H]1CC[C@@]2(C)C(=CCC3C2CC[C@]2(C)C(=O)CCC32)C1` (stereo partly drawn), the activity change, negative = inhibition is -55.1% (inactive).
The same measure for `COc1ccc(CN2CCCC23CCCN(C(=O)Cc2ccc(Cl)cc2)C3)cc1F` (stereo not drawn): 84.8% (inactive).
